Results published in PubChem BioAssay AID1159580 (chemical genetic matrix, 2015).
“And” between values parts separate entries of the source, which are not always exact repeats. Equal entries are not always repeated. The campaign covered roughly 5,500 compounds. About 2,000 (36%) were called active. Roughly 18% stayed inconclusive and do not appear here. Rule as the data show it: active = normalized growth mostly below about 0.91 (no sharp cut-off); inconclusive = no clear call, values can overlap the other calls; inactive = mostly above about 0.92. This is one part of the list.

Test: chemical genetic growth profiling, strain panel (AID 1159580);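 also: tested at 20 µM; growth read once vehicle control cultures reached saturation at 30 °C; 1 = growth at the plate median or of vehicle wells; lower values mean less growth of the strain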
Details: S. cerevisiae deletion strains, growth OD

Measured: normalized growth

CC1=CC(=O)C2C(C)(C)CCC[C@]2(C)[C@@]1(O)CCc1ccoc1 (some centres not stated)
inactive: locus YAL021C, strain ccr4, active compounds read low 0.986 | locus YAL026C, strain drs2, active compounds read low 1 | locus YAL030W, strain snc1, active compounds read low 0.984 | locus YBL061C, strain skt5, active compounds read low 1.02 | locus YBR009C, strain hhf1, active compounds read low 0.999 | locus YBR021W, strain FUR4, active compounds read low 1.04 | locus YBR023C, strain chs3, active compounds read low 0.982 | locus YBR171W, strain sec66, active compounds read low 0.984 | locus YBR229C, strain ROT2, active compounds read low 1.01 | locus YBR231C, strain swc5, active compounds read low 1.03 | locus YBR279W, strain paf1, active compounds read low 0.975 | locus YCL011C, strain gbp2, active compounds read low 0.996 | locus YCL016C, strain dcc1, active compounds read low 0.989 | locus YCL029C, strain bik1, active compounds read low 0.997 | locus YCL061C, strain MRC1, active compounds read low 1 | locus YCL069W, strain vba3, active compounds read low 1.01 | locus YCR088W, strain abp1, active compounds read low 0.992 | locus YDL005C, strain med2, active compounds read low 0.988 | locus YDL035C, strain GPR1, active compounds read low 1.03 | locus YDL040C, strain nat1, active compounds read low 0.998 | locus YDL074C, strain BRE1, active compounds read low 0.995 | locus YDL101C, strain DUN1, active compounds read low 0.998 | locus YDL185W, strain tfp1, active compounds read low 0.955 | locus YDL192W, strain arf1, active compounds read low 0.998 | locus YDR001C, strain nth1, active compounds read low 1.01 | locus YDR069C, strain doa4, active compounds read low 0.994 | locus YDR101C, strain arx1, active compounds read low 1.01 | locus YDR150W, strain NUM1, active compounds read low 0.988 | locus YDR159W, strain sac3, active compounds read low 1.02 | locus YDR162C, strain NBP2, active compounds read low 1 | locus YDR195W, strain ref2 1.08 | locus YDR297W, strain sur2, active compounds read low 0.991 | locus YDR318W, strain mcm21, active compounds read low 0.997 | locus YDR334W, strain swr1, active compounds read low 1.01 | locus YDR335W, strain msn5, active compounds read low 0.958 | locus YDR388W, active compounds read low 0.999 | locus YDR502C, strain sam2, active compounds read low 0.98 | locus YEL003W, strain gim4, active compounds read low 1.02 | locus YEL037C, strain rad23, active compounds read low 1 | locus YEL061C, strain CIN8 (second series), active compounds read low 0.995 | locus YEL061C, strain CIN8, active compounds read low 1 | locus YER015W, strain faa2, active compounds read low 0.99 | locus YER016W, strain bim1, active compounds read low 0.994 | locus YER110C, active compounds read low 0.987 | locus YER111C, strain swi4, active compounds read low 0.999 | locus YER155C, strain BEM2 (second series), active compounds read low 1.03 | locus YER155C, strain BEM2, active compounds read low 0.989 | locus YER167W, strain BCK2, active compounds read low 0.989 | locus YFR010W, strain ubp6, active compounds read low 1.04 | locus YGL078C, strain dbp3, active compounds read low 0.966 | locus YGL086W, strain mad1, active compounds read low 0.995 | locus YGL167C, strain pmr1, active compounds read low 0.987 | locus YGL173C, strain kem1, active compounds read low 1.01 | locus YGL227W, strain vid30, active compounds read low 0.991 | locus YGL240W, strain doc1, active compounds read low 1.01 | locus YGL248W, strain PDE1, active compounds read low 1.03 | locus YGL253W, strain hxk2, active compounds read low 1.03 | locus YGR078C, strain PAC10, active compounds read low 1.01 | locus YGR135W, strain pre9, active compounds read low 0.941 | locus YGR252W, strain gcn5, active compounds read low 1.08 | locus YHR013C, strain ard1, active compounds read low 0.98 | locus YHR027C, strain rpn1, active compounds read low 0.99 | locus YHR030C, strain SLT2, active compounds read low 1.05 | locus YHR079C, strain IRE1 (second series), active compounds read low 0.972 | locus YHR079C, strain IRE1, active compounds read low 1.04 | locus YHR094C, strain hxt1, active compounds read low 0.973 | locus YHR129C, strain ARP1, active compounds read low 0.989 | locus YHR142W, strain chs7, active compounds read low 0.96 | locus YHR200W, strain rpn10, active compounds read low 1 | locus YIL066C, strain RNR3, active compounds read low 0.998 | locus YIL073C, strain SPO22, active compounds read low 1.02 | locus YIL125W, strain kgd1, active compounds read low 0.98 | locus YIR030C, strain dcg1, active compounds read low 0.976 | locus YJL092W, strain hpr5, active compounds read low 1 | locus YJL095W, strain BCK1 (second series), active compounds read low 0.995 | locus YJL095W, strain BCK1, active compounds read low 1.02 and 1.03 | locus YJL115W, strain asf1, active compounds read low 0.982 | locus YJL129C, strain trk1, active compounds read low 0.945 | locus YJL134W, strain LCB3, active compounds read low 0.99 | locus YJL154C, strain vps35, active compounds read low 1 | locus YJL164C, strain tpk1, active compounds read low 0.955 | locus YJL166W, strain qcr8, active compounds read low 0.995 | locus YJL168C, strain set2, active compounds read low 0.983 | locus YJL187C, strain SWE1 (second series), active compounds read low 1 | locus YJL187C, strain SWE1, active compounds read low 0.992 | locus YJR043C, strain POL32, active compounds read low 1.08 | locus YJR066W, strain TOR1, active compounds read low 0.973 | locus YJR075W, strain HOC1, active compounds read low 0.994 | locus YKL009W, strain mrt4, active compounds read low 0.981 | locus YKL068W, active compounds read low 0.968 | locus YKL085W, strain MDH1 (second series), active compounds read low 0.974 | locus YKL085W, strain MDH1, active compounds read low 0.974 | locus YKL160W, strain elf1, active compounds read low 0.975 | locus YKL190W, strain CNB1, active compounds read low 0.986 | locus YKR001C, strain vps1, active compounds read low 1.04 | locus YKR026C, strain gcn3, active compounds read low 1 | locus YKR091W, strain srl3, active compounds read low 0.991 | locus YLL001W, strain dnm1, active compounds read low 0.964 | locus YLL026W, active compounds read low 0.994 | locus YLL041C, strain sdh2, active compounds read low 0.999 | locus YLR027C, strain aat2, active compounds read low 0.984 | locus YLR039C, strain RIC1, active compounds read low 1 | locus YLR058C, strain SHM2, active compounds read low 1.02 | locus YLR102C, strain apc9, active compounds read low 0.979 | locus YLR113W, strain HOG1, active compounds read low 1.02 | locus YLR221C, strain rsa3, active compounds read low 1.02 | locus YLR258W, strain gsy2, active compounds read low 0.996 | locus YLR268W, strain sec22, active compounds read low 1 | locus YLR320W, strain mms22, active compounds read low 1 | locus YLR342W, strain FKS1, active compounds read low 0.99 | locus YLR357W, strain rsc2, active compounds read low 1.04 | locus YLR370C, strain arc18, active compounds read low 0.996 | locus YLR371W, strain rom2, active compounds read low 0.983 | locus YLR384C, strain iki3, active compounds read low 0.982 | locus YLR418C, strain cdc73, active compounds read low 0.995 | locus YML016C, strain PPZ1, active compounds read low 0.998 | locus YML032C, strain rad52, active compounds read low 0.983 | locus YML120C, strain ndi1, active compounds read low 0.954 | locus YML124C, strain tub3, active compounds read low 0.993 | locus YMR058W, strain fet3, active compounds read low 1 | locus YMR078C, strain ctf18, active compounds read low 0.974 | locus YMR125W, strain sto1, active compounds read low 0.959 | locus YMR129W, active compounds read low 0.981 | locus YMR205C, strain PFK2, active compounds read low 0.922 | locus YMR223W, strain ubp8, active compounds read low 0.972 | locus YMR231W, strain pep5, active compounds read low 0.998 | locus YMR307W, strain GAS1, active compounds read low 1.13 | locus YNL067W, strain RPL9B, active compounds read low 1 | locus YNL183C, strain NPR1, active compounds read low 0.975 | locus YNL209W, strain ssb2, active compounds read low 0.987 | locus YNL233W, strain BNI4, active compounds read low 1.03 | locus YNL248C, strain rpa49, active compounds read low 0.998 | locus YNL250W, strain rad50, active compounds read low 0.927 | locus YNL271C, strain bni1, active compounds read low 0.955 | locus YNL298W, strain CLA4, active compounds read low 0.996 | locus YNL307C, strain MCK1, active compounds read low 0.986 | locus YNL322C, strain KRE1 (second series), active compounds read low 0.998 | locus YNR049C, strain mso1, active compounds read low 1 | locus YNR052C, strain pop2, active compounds read low 0.979 | locus YOL006C, strain TOP1, active compounds read low 1.15 | locus YOL012C, strain htz1 1.06 | locus YOL147C, strain pex11, active compounds read low 0.976 | locus YOR001W, strain rrp6, active compounds read low 1.06 | locus YOR061W, strain CKA2, active compounds read low 0.993 | locus YOR069W, strain VPS5, active compounds read low 0.99 | locus YOR070C, strain gyp1, active compounds read low 0.99 | locus YOR080W, strain dia2, active compounds read low 1 | locus YOR083W, strain WHI5, active compounds read low 1.01 | locus YOR106W, strain vam3, active compounds read low 1 | locus YOR136W, strain idh2, active compounds read low 0.986 | locus YOR144C, strain elg1, active compounds read low 0.986 | locus YOR184W, strain ser1, active compounds read low 1.01 | locus YOR231W, strain MKK1, active compounds read low 1.03 | locus YOR265W, strain rbl2, active compounds read low 1.02 | locus YOR270C, strain vph1, active compounds read low 0.862 | locus YOR290C, strain snf2, active compounds read low 0.959 | locus YOR316C, strain cot1, active compounds read low 0.993 | locus YPL051W, strain arl3, active compounds read low 0.959 | locus YPL078C, strain atp4, active compounds read low 0.966 | locus YPL106C, strain sse1, active compounds read low 1.02 | locus YPL240C, strain hsp82, active compounds read low 1 | locus YPL241C, strain CIN2, active compounds read low 0.985 | locus YPL256C, strain CLN2, active compounds read low 1.01 | locus YPR119W, strain clb2, active compounds read low 0.969 | locus YPR141C, strain kar3, active compounds read low 0.962 | locus YPR163C, strain tif3, active compounds read low 0.977 | locus YPR167C, strain met16, active compounds read low 0.972 | strain wtn01, active compounds read low 1.01
active: locus YDR137W, strain rgp1, active compounds read low 0.825 | locus YDR392W, strain spt3, active compounds read low 0.628 | locus YLR262C, strain YPT6 (second series), active compounds read low 0.835 | locus YNL071W, strain lat1, active compounds read low 0.902
